# Experimental data published in PubChem BioAssay AID1239 (SRMLSC, 2008).
# The campaign covered roughly 190,000 compounds. About 3,100 (1.6%) were called active. Cut-off read from the data, not from the text of the source: active = fold change above about 3.3; inconclusive = no clear call, values can overlap the other calls; inactive = below that. The sample as a whole holds a higher share of actives than the screen did.
# Test: activators of NF-kB expression in neurons, primary screen, cell-based, HTS (AID 1239)
# Conditions: human neuronal cells, NF-kB reporter expression; at 12.5 µM; active compounds read high
row,Structure (SMILES),fold change
1,O=[N+]([O-])c1ccc(N2CCN(c3ccc(O)cc3)CC2)c(Cl)c1,4.06 (active)
2,Cc1cc(=O)n2[nH]c(-c3sccc3-n3c(C)ccc3C)cc2n1,1.08 (inactive)
3,O=C(c1ccc(F)cc1)N1CCCC(c2nc(-c3cccs3)no2)C1 (stereo unspecified),0.86 (inactive)
4,CC(C)(C)c1csc(NC2=NS(=O)(=O)c3ccccc32)n1,3.56 (active)
5,CCN(C(=O)COC(=O)c1ccc(COc2ccc3c(C)cc(=O)oc3c2)cc1)C1CCS(=O)(=O)C1 (stereo unspecified),1.19 (inactive)
6,Cc1ccn(-c2cccc(-n3ccc(C)n3)n2)n1,3.56 (active)
7,Cc1cccc(NC(=O)c2cc([N+](=O)[O-])ccc2N2CCN(C)CC2)c1,0.95 (inactive)
8,O=[N+]([O-])c1cccc(/C([O-])=C(/C(=S)Nc2ccccc2F)[n+]2ccccc2)c1,1.02 (inactive)
9,CC(C)(c1ccccc1)c1ccc(OCCN)cc1,1.16 (inactive)
10,CCOC(=O)/C(=N\Nc1ccccc1Cl)N(C)C1CCS(=O)(=O)C1 (stereo unspecified),0.99 (inactive)
11,Cc1occc1C(=O)N1CCCc2ccccc21,1.12 (inactive)
12,O=c1[nH]c2cccnc2n(CCNc2ncc(C(F)(F)F)cc2Cl)c1=O,1.12 (inactive)
13,Cc1ccc(S(=O)(=O)/N=C(\N)c2ccc(F)cc2)cc1,1.11 (inactive)
14,O=C(Nc1ccc2c(c1)CCC2)c1ccc(Br)s1,11.1 (active)
15,COc1cc(C(=O)OCc2ccc([N+](=O)[O-])cc2)cc(OC)c1OC,1.05 (inactive)
16,COCc1nnc(NC(=O)c2ccc3c(c2)OCO3)s1,2.07 (inactive)
17,CCc1ccc(NC2Nc3cc(C)nn3S2)cc1 (stereo unspecified),4.6 (active)
18,Oc1ccc(-c2csc(Nc3cccnc3)n2)cc1,3.24 (inactive)
19,COc1ccc(Nc2nc(-c3ccccc3)cs2)cc1,12.5 (active)
20,COc1ccccc1NC(=S)N1CCN(C(c2ccccc2)c2ccccc2)CC1,0.89 (inactive)
21,O=C(Nc1cccc(Cl)c1N1CCOCC1)c1ccc2c(c1)OCCO2,0.72 (inactive)
22,COc1ccc(C(=O)NCC(=O)N/N=C/c2ccc([N+](=O)[O-])s2)cc1OC,0.62 (inactive)
23,O=C(Cc1ccccc1)NC(=S)Nc1ccc(N2CCCCC2)cc1,1.04 (inactive)
24,COc1cc(OC)c(C2=NOC(C(=O)Nc3c(C)n(C)n(-c4ccccc4)c3=O)C2)cc1Cl (stereo unspecified),0.97 (inactive)
25,O=C(CSCc1ccccc1)N1CCc2ccccc21,5.86 (active)
26,O=C(NC1CCCC1)c1ccc(Br)s1,1.12 (inactive)

row,Structure (SMILES),fold change
1,Fc1ccc2nc(Nc3nc4c(s3)CCCC4)sc2c1,3.04 (inactive)
2,CCCCC(CC)CNC(=O)C(=O)C1C(=O)Nc2ccccc21 (stereo unspecified),1.17 (inactive)
3,COC(=O)[C@H](C)[C@H]1C[C@]1(C)[C@H](NC(=O)OCc1ccccc1)c1ccccc1,0.97 (inactive)
4,O=C(O)CSCC(=O)Nc1ccc(C(F)(F)F)cc1,1.18 (inactive)
5,O=C1Nc2ccccc2C12Nc1ccccc1S2 (stereo unspecified),1.44 (inactive)
6,COc1ccc(C2=Nc3cc(C)ccc3OC2)cc1,6.75 (active)
7,O=C(CSc1cccc[n+]1[O-])c1ccc(-c2ccccc2)cc1,2.45 (inactive)
8,C=CCn1cc(-c2cccc(C(F)(F)F)c2)cc(C#N)c1=O,1.06 (inactive)
9,CCOC(=O)/C(C#N)=C/c1ccc(N2CCN(Cc3ccccc3)CC2)cc1,0.98 (inactive)
10,NC(=O)c1ccc(N2CCOCC2)nc1,0.96 (inactive)
11,Cc1cc(C)nc(NNC2=CC(=O)CC(C)(C)C2)n1,1.06 (inactive)
12,COCCSc1nnc(NC(=O)c2cc(OC)c(OC)cc2[N+](=O)[O-])s1,1.11 (inactive)
13,O=C(Nc1ccc(Cl)cn1)c1ccc2c(c1)OCCO2,5.18 (active)
14,COCCNC(=O)C(c1ccc(O)cc1)N(C(=O)CCC(=O)Nc1nccs1)c1ccc(C)cc1 (stereo unspecified),0.99 (inactive)
15,C=C(C)CNC(=S)N/N=C/c1ccccc1OCC(=O)O,1.35 (inactive)
16,COc1ccc(-c2nnc(SCC(=O)c3cccs3)o2)c(OC)c1,5.16 (active)
17,CN1CCN(CC(=O)Nc2cccc([N+](=O)[O-])c2)CC1,1.37 (inactive)
18,O=C(OCC#CCSc1nnc(-c2ccncc2)o1)c1sc2ccccc2c1Cl,1.38 (inactive)
19,CCN(CC(=O)NCCc1ccccc1)S(=O)(=O)c1ccccc1,1.36 (inactive)
20,COCC1CCCN(Cc2nc(-c3ccc4c(c3)OCO4)no2)C1 (stereo unspecified),1.62 (inactive)
21,COC(=O)c1ccc(CN2CCC(CO)(Cc3ccc(OC)cc3)CC2)cc1,1.33 (inactive)
22,CC(C)(C)N(CC#CCC(O)(c1ccccc1)C1CCCC1)CCO (stereo unspecified),1.15 (inactive)
23,CNc1nccc(-c2ccc(Cl)cc2)c1C#N,1.47 (inactive)
24,O=C(CSc1nc2ccccc2[nH]1)c1cccs1,3.8 (active)
25,CN(C)c1ccc(C=C2C(=O)OC3(CCCC3)OC2=O)cc1,1.03 (inactive)
